PubChem BioAssay AID1159580 (chemical genetic matrix, 2015)
The campaign covered roughly 5,500 compounds. About 2,000 (36%) were called active. About 18% were inconclusive and are not listed. No stated cut-off is given here; in the data, active means normalized growth mostly below about 0.91 (no sharp cut-off); inconclusive means no clear call, values can overlap the other calls; inactive means mostly above about 0.92. This is one part of the list.

Test: chemical genetic growth profiling, strain panel (AID 1159580);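 further: tested at 20 µM; growth read once vehicle control cultures reached saturation at 30 °C; 1 = growth at the plate median or of vehicle wells; lower values mean less growth of the strain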
Conditions: growth OD

Measured: normalized growth

CC(C)=CCc1c2c(c3occ(-c4ccc(O)c(O)c4)c(=O)c3c1O)C=CC(C)(C)O2
active: S. cerevisiae deletion strains, locus YKL009W, strain mrt4, active compounds read low 0.867 | S. cerevisiae deletion strains, locus YKR001C, strain vps1, active compounds read low 0.578 | S. cerevisiae deletion strains, locus YLR039C, strain RIC1, active compounds read low 0.235 | S. cerevisiae deletion strains, locus YLR058C, strain SHM2, active compounds read low 0.239 | S. cerevisiae deletion strains, locus YLR221C, strain rsa3, active compounds read low 0.905 | S. cerevisiae deletion strains, locus YLR262C, strain YPT6, active compounds read low 0.298 | S. cerevisiae deletion strains, locus YLR268W, strain sec22, active compounds read low 0.495 | S. cerevisiae deletion strains, locus YLR330W, strain CHS5, active compounds read low 0.36 | S. cerevisiae deletion strains, locus YLR342W, strain FKS1 (second series), active compounds read low 0.195 | S. cerevisiae deletion strains, locus YLR371W, strain rom2, active compounds read low 0.447 | S. cerevisiae deletion strains, locus YLR418C, strain cdc73, active compounds read low 0.252 | S. cerevisiae deletion strains, locus YML016C, strain PPZ1, active compounds read low 0.174 | S. cerevisiae deletion strains, locus YML032C, strain rad52, active compounds read low 0.812 | S. cerevisiae deletion strains, locus YML124C, strain tub3, active compounds read low 0.849 | S. cerevisiae deletion strains, locus YMR058W, strain fet3, active compounds read low 0.755 | S. cerevisiae deletion strains, locus YMR223W, strain ubp8, active compounds read low 0.72 | S. cerevisiae deletion strains, locus YMR307W, strain GAS1, active compounds read low 0.396 | S. cerevisiae deletion strains, locus YNL067W, strain RPL9B, active compounds read low 0.427 | S. cerevisiae deletion strains, locus YNL128W, strain TEP1, active compounds read low 0.202 | S. cerevisiae deletion strains, locus YNL153C, strain GIM3, active compounds read low 0.388 | S. cerevisiae deletion strains, locus YNL209W, strain ssb2, active compounds read low 0.883 | S. cerevisiae deletion strains, locus YNL233W, strain BNI4, active compounds read low 0.401 | S. cerevisiae deletion strains, locus YNL307C, strain MCK1, active compounds read low 0.546 | S. cerevisiae deletion strains, locus YNL322C, strain KRE1, active compounds read low 0.339 | S. cerevisiae deletion strains, locus YNR052C, strain pop2, active compounds read low 0.682 | S. cerevisiae deletion strains, locus YOL006C, strain TOP1, active compounds read low 0.142 | S. cerevisiae deletion strains, locus YOL147C, strain pex11, active compounds read low 0.634 | S. cerevisiae deletion strains, locus YOR061W, strain CKA2, active compounds read low 0.257 | S. cerevisiae deletion strains, locus YOR069W, strain VPS5, active compounds read low 0.546 | S. cerevisiae deletion strains, locus YOR106W, strain vam3, active compounds read low 0.856 | S. cerevisiae deletion strains, locus YOR136W, strain idh2, active compounds read low 0.837 | S. cerevisiae deletion strains, locus YOR144C, strain elg1, active compounds read low 0.723 | S. cerevisiae deletion strains, locus YOR184W, strain ser1, active compounds read low 0.548 | S. cerevisiae deletion strains, locus YOR316C, strain cot1, active compounds read low 0.848 | S. cerevisiae deletion strains, locus YPL051W, strain arl3, active compounds read low 0.913 | S. cerevisiae deletion strains, locus YPL055C, strain LGE1, active compounds read low 0.203 | S. cerevisiae deletion strains, locus YPR163C, strain tif3, active compounds read low 0.735 | S. cerevisiae deletion strains, locus YPR167C, strain met16, active compounds read low 0.739 | S. cerevisiae deletion strains, strain wtn01, active compounds read low 0.533 | S. cerevisiae strains, strain wild type, active compounds read low 0.173
inactive: S. cerevisiae deletion strains, locus YKL068W, active compounds read low 1 | S. cerevisiae deletion strains, locus YKL085W, strain MDH1 (second series), active compounds read low 0.947 | S. cerevisiae deletion strains, locus YKL085W, strain MDH1, active compounds read low 0.947 | S. cerevisiae deletion strains, locus YKL160W, strain elf1, active compounds read low 0.957 | S. cerevisiae deletion strains, locus YKR026C, strain gcn3, active compounds read low 0.994 | S. cerevisiae deletion strains, locus YKR091W, strain srl3, active compounds read low 0.997 | S. cerevisiae deletion strains, locus YLL001W, strain dnm1, active compounds read low 0.959 | S. cerevisiae deletion strains, locus YLL026W, active compounds read low 0.985 | S. cerevisiae deletion strains, locus YLL041C, strain sdh2, active compounds read low 0.993 | S. cerevisiae deletion strains, locus YLR027C, strain aat2, active compounds read low 0.935 | S. cerevisiae deletion strains, locus YLR102C, strain apc9, active compounds read low 0.957 | S. cerevisiae deletion strains, locus YLR113W, strain HOG1, active compounds read low 0.868 | S. cerevisiae deletion strains, locus YLR258W, strain gsy2, active compounds read low 0.935 | S. cerevisiae deletion strains, locus YLR262C, strain YPT6 (second series), active compounds read low 0.995 | S. cerevisiae deletion strains, locus YLR320W, strain mms22, active compounds read low 0.931 | S. cerevisiae deletion strains, locus YLR342W, strain FKS1, active compounds read low 0.959 | S. cerevisiae deletion strains, locus YLR357W, strain rsc2, active compounds read low 0.873 | S. cerevisiae deletion strains, locus YLR370C, strain arc18, active compounds read low 0.947 | S. cerevisiae deletion strains, locus YLR384C, strain iki3, active compounds read low 0.98 | S. cerevisiae deletion strains, locus YML120C, strain ndi1, active compounds read low 0.956 | S. cerevisiae deletion strains, locus YMR078C, strain ctf18, active compounds read low 0.929 | S. cerevisiae deletion strains, locus YMR125W, strain sto1, active compounds read low 1.01 | S. cerevisiae deletion strains, locus YMR129W, active compounds read low 0.981 | S. cerevisiae deletion strains, locus YMR205C, strain PFK2, active compounds read low 0.957 | S. cerevisiae deletion strains, locus YMR231W, strain pep5, active compounds read low 0.984 | S. cerevisiae deletion strains, locus YNL071W, strain lat1, active compounds read low 0.942 | S. cerevisiae deletion strains, locus YNL183C, strain NPR1, active compounds read low 0.885 | S. cerevisiae deletion strains, locus YNL248C, strain rpa49, active compounds read low 1 | S. cerevisiae deletion strains, locus YNL250W, strain rad50, active compounds read low 0.966 | S. cerevisiae deletion strains, locus YNL271C, strain bni1, active compounds read low 0.943 | S. cerevisiae deletion strains, locus YNL298W, strain CLA4, active compounds read low 0.922 | S. cerevisiae deletion strains, locus YNL322C, strain KRE1 (second series), active compounds read low 0.969 | S. cerevisiae deletion strains, locus YNR049C, strain mso1, active compounds read low 0.985 | S. cerevisiae deletion strains, locus YOL012C, strain htz1 0.238 | S. cerevisiae deletion strains, locus YOR001W, strain rrp6, active compounds read low 0.952 | S. cerevisiae deletion strains, locus YOR070C, strain gyp1, active compounds read low 0.951 | S. cerevisiae deletion strains, locus YOR080W, strain dia2, active compounds read low 0.961 | S. cerevisiae deletion strains, locus YOR083W, strain WHI5, active compounds read low 0.937 | S. cerevisiae deletion strains, locus YOR231W, strain MKK1, active compounds read low 0.917 | S. cerevisiae deletion strains, locus YOR265W, strain rbl2, active compounds read low 0.977 | S. cerevisiae deletion strains, locus YOR270C, strain vph1, active compounds read low 0.925 | S. cerevisiae deletion strains, locus YOR290C, strain snf2, active compounds read low 0.93 | S. cerevisiae deletion strains, locus YPL078C, strain atp4, active compounds read low 0.957 | S. cerevisiae deletion strains, locus YPL106C, strain sse1, active compounds read low 0.919 | S. cerevisiae deletion strains, locus YPL240C, strain hsp82, active compounds read low 0.984 | S. cerevisiae deletion strains, locus YPL256C, strain CLN2, active compounds read low 0.921 | S. cerevisiae deletion strains, locus YPR119W, strain clb2, active compounds read low 0.965 | S. cerevisiae deletion strains, locus YPR141C, strain kar3, active compounds read low 0.985
